In PMC8384837, “Expanding the binding specificity for RNA recognition by a PUF domain”:

Experiments:
Experiment in all cases: yeast three-hybrid, YBZ-1, SC-Leu-His + 0.5 mM 3-AT, 4 days
Settings in all cases: tags: N-Gal4 AD-HA kept; label: inside an RPR1-promoter hybrid RNA with tandem MS2 sites; ssRNA
PUM1 PUF domain R7-RRT = PUM1 PUF domain R7-RRT (Homo sapiens, UniProt Q14671 828-1176, S1079R;N1080R;E1083T)
In short: (§1)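 The interaction score is the logarithmic change in variant frequency from input to selection. It uses log2, with a pseudocount of 1 for absent variants, and frequencies came from PCR-amplified, Illumina-sequenced repeat regions. The libraries were Pumilio-1 PUF domains randomized at the three base-contacting residues per repeat, co-expressed with matching RNA elements in strain YBZ-1 (LexA–MS2 coat fusion, HIS3 reporter). Plating lasted four days on SC-Leu (input) or SC-Leu-His + 0.5 mM 3-AT (selection).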

PUM1 PUF domain R8-RFS = PUM1 PUF domain R8-RFS (Homo sapiens, UniProt Q14671 828-1176, N1122R;Y1123F;Q1126S)
In short: as §1

PUM1 PUF domain R6-QYG = target: T1, PUM1 PUF domain R6-QYG (Homo sapiens, UniProt Q14671 828-1176, N1043Q;Q1047G)
T1 sequence: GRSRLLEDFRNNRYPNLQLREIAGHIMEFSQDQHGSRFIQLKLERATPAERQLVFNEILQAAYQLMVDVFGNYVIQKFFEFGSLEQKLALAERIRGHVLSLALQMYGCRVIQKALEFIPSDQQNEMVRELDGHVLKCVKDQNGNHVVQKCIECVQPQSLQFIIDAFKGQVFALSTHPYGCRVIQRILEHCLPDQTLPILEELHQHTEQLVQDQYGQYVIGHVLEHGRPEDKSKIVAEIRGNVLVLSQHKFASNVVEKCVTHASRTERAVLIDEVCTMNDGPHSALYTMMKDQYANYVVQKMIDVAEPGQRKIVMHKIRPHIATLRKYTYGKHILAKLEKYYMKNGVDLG
In short: as §1

PUM1 PUF domain R5-RSG = PUM1 PUF domain R5-RSG (Homo sapiens, UniProt Q14671 828-1176, C1007R;R1008S;Q1011G)
In short: as §1

PUM1 PUF domain R3-IFL = PUM1 PUF domain R3-IFL (Homo sapiens, UniProt Q14671 828-1176, C935I;R936F;Q939L)
In short: as §1

PUM1 PUF domain R3-KSD = PUM1 PUF domain R3-KSD (Homo sapiens, UniProt Q14671 828-1176, C935K;R936S;Q939D)
In short: as §1

PUM1 PUF domain R7-GPR = PUM1 PUF domain R7-GPR (Homo sapiens, UniProt Q14671 828-1176, S1079G;N1080P;E1083R)
In short: as §1

PUM1 PUF domain R7-QRR = PUM1 PUF domain R7-QRR (Homo sapiens, UniProt Q14671 828-1176, S1079Q;N1080R;E1083R)
In short: as §1

PUM1 PUF domain R1-NFV = PUM1 PUF domain R1-NFV (Homo sapiens, UniProt Q14671 828-1176, S863N;R864F;Q867V)
In short: as §1

PUM1 PUF domain R1-AWR = PUM1 PUF domain R1-AWR (Homo sapiens, UniProt Q14671 828-1176, S863A;R864W;Q867R)
In short: as §1

Sequence: GGCUAGAACUAGUGGAUCCCCCGGCGCCCGGCGGCUCGAGCCCGGGUAAGUUUAAAUAGUCUGCAUGCCGCCGGGCGCCAUGCCUGCAGGUCGACUCUAGAAAACAUG
- binding signal (PUM1 PUF domain R7-RRT): 4.83 log2 enrichment (interaction score)

Sequence: GGCUAGAACUAGUGGAUCCCCCGGCGCCCGGCGGCUCGAGCCCGGGUAAGUGUAAAUAGUCUGCAUGCCGCCGGGCGCCAUGCCUGCAGGUCGACUCUAGAAAACAUG
- binding signal (PUM1 PUF domain R8-RFS): 6.27 log2 enrichment (interaction score)
- binding signal (PUM1 PUF domain R6-QYG): 3.17 log2 enrichment (interaction score)

Sequence: GGCUAGAACUAGUGGAUCCCCCGGCGCCCGGCGGCUCGAGCCCGGGUAAGUGUCAAUAGUCUGCAUGCCGCCGGGCGCCAUGCCUGCAGGUCGACUCUAGAAAACAUG
- binding signal (PUM1 PUF domain R5-RSG): 3.08 log2 enrichment (interaction score)

Sequence: GGCUAGAACUAGUGGAUCCCCCGGCGCCCGGCGGCUCGAGCCCGGGUAAGUGUAAUUAGUCUGCAUGCCGCCGGGCGCCAUGCCUGCAGGUCGACUCUAGAAAACAUG
- binding signal (PUM1 PUF domain R3-IFL): 3.79 log2 enrichment (interaction score)
- binding signal (PUM1 PUF domain R3-KSD): 2.88 log2 enrichment (interaction score)

Sequence: GGCUAGAACUAGUGGAUCCCCCGGCGCCCGGCGGCUCGAGCCCGGGUAAGUCUAAAUAGUCUGCAUGCCGCCGGGCGCCAUGCCUGCAGGUCGACUCUAGAAAACAUG
- binding signal (PUM1 PUF domain R7-GPR): 3.96 log2 enrichment (interaction score)
- binding signal (PUM1 PUF domain R7-RRT): 4.42 log2 enrichment (interaction score)
- binding signal (PUM1 PUF domain R7-QRR): 3.77 log2 enrichment (interaction score)

Sequence: GGCUAGAACUAGUGGAUCCCCCGGCGCCCGGCGGCUCGAGCCCGGGUAAGCGUAAAUAGUCUGCAUGCCGCCGGGCGCCAUGCCUGCAGGUCGACUCUAGAAAACAUG
- binding signal (PUM1 PUF domain R8-RFS): 5.73 log2 enrichment (interaction score)

Sequence: GGCUAGAACUAGUGGAUCCCCCGGCGCCCGGCGGCUCGAGCCCGGGUAAGUGUAAAUUGUCUGCAUGCCGCCGGGCGCCAUGCCUGCAGGUCGACUCUAGAAAACAUG
- binding signal (PUM1 PUF domain R1-NFV): 5.68 log2 enrichment (interaction score)
- binding signal (PUM1 PUF domain R1-AWR): 1.06 log2 enrichment (interaction score)

Sequence: GGCUAGAACUAGUGGAUCCCCCGGCGCCCGGCGGCUCGAGCCCGGGUAAGUGUAAAUCGUCUGCAUGCCGCCGGGCGCCAUGCCUGCAGGUCGACUCUAGAAAACAUG
- binding signal (PUM1 PUF domain R1-AWR): 4.26 log2 enrichment (interaction score)

Sequence: GGCUAGAACUAGUGGAUCCCCCGGCGCCCGGCGGCUCGAGCCCGGGUAAGUGUUAAUAGUCUGCAUGCCGCCGGGCGCCAUGCCUGCAGGUCGACUCUAGAAAACAUG
- binding signal (PUM1 PUF domain R5-RSG): 2.84 log2 enrichment (interaction score)
